High-throughput results deposited in PubChem BioAssay by Broad Institute.
NSD2 inh: inhibitors of human histone methyltransferase NSD2; 310,000 compounds, 0.54% hits; inhibition, % at 12.5 µM; NSD2 peptide methylation, AlphaScreen, 120 min; O96028; in the data active = inhibition above about 50%
LANA DNA inh: inhibitors of KSHV LANA C-terminal domain DNA binding | MBP-C-LANA/FAM-LBS DNA binding, fluorescence polarization | inhibition, % at 9 µM | 340,000 compounds, 0.078% hits | AID 504423;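 active = highest replicate inhibition at or above 60% at 9 µM, even if other replicates fall short; inactive = all replicates below 60% inhibition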
Keap1 Nrf2 FP: disrupts human Keap1 binding to Nrf2 peptide; Q14145; Keap1 Kelch-Nrf2 peptide fluorescence polarization, 1536-well; inhibition, % at 9.4 µM; 340,000 compounds, 0.15% hits; in the data active = inhibition above about 12%; inconclusive = no clear call, values can overlap the other calls; inactive = below about 7.3%;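 note: human Keap1 Kelch domain with fluorescein labeled Nrf2 9mer peptide probe; higher means more block of Keap1 binding to Nrf2 peptide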
HDAC3 inhib: inhibitors of human histone deacetylase 3 | O15379 | inhibition, % at 8.3 µM | 320,000 compounds, 0.15% hits | recombinant HDAC3, fluorogenic peptide/trypsin coupled, fluorescence | AID 2718; in the data active = inhibition above about 26%, passing the limit was not always enough; inconclusive = no clear call, values can overlap the other calls
Target sequence (O15379 whole entry, looked up): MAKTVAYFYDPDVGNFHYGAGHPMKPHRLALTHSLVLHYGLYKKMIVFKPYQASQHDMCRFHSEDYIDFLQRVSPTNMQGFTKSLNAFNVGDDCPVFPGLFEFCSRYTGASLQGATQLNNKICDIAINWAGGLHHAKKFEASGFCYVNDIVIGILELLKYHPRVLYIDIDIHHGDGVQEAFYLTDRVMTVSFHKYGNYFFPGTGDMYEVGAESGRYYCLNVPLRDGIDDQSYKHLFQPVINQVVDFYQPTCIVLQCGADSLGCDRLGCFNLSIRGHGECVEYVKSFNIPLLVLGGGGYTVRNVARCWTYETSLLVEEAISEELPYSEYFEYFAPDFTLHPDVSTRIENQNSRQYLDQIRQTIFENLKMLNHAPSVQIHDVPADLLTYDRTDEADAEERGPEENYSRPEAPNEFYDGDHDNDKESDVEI
Glyco luc inh: blocks N-linked glycosylation in D54 reporter cells; 360,000 compounds, 0.23% hits; D54 ERlucT glycosylation luciferase reporter, 24 h; percent of 100 nM tunicamycin response; reporter increase, % at 12.5 µM;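 active = mean luciferase reporter signal, scaled so untreated is 0 and the glycosylation-blocking control 100, at or above a set limit in every replicate; inconclusive = mean reaches the limit but not every replicate does; inactive = mean below the limit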;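 note: luciferase carries N-glycosylation sites so blocking glycosylation raises the light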
Casp6 inh: inhibitors of human caspase-6; P55212; purified caspase-6, Z-VEID-R110 cleavage fluorescence; inhibition, % at 12.5 µM; 350,000 compounds, 0.53% hits; AID 686996;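 active = mean inhibition across replicates at least about 35%, with every replicate also reaching that limit, limit read from the data; inconclusive = only one of the two criteria met; inactive = neither criterion met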
Each line names hits and unclear results; the compound was inactive in the other large screens. Hits are enriched below; roughly 1.1% of the tested compounds scored in any of these assays.

Nc1ncnc(NCc2ccc(F)cc2)c1[N+](=O)[O-]	HDAC3 inhib inconclusive
O=C(C[C@@H]1C/C=C/CC[C@H](Cc2ccc(F)cc2)C(=O)OC[C@@H](Cc2ccccc2)NC1=O)N[C@H](CO)Cc1ccccc1	Glyco luc inh 126 (no result: NSD2 inh, Casp6 inh)
Cc1onc(NC(=O)NC(=O)c2c(F)cccc2Cl)c1Br	Casp6 inh 76
Cc1ccc(C)c(OCCC(=O)N2CCN(S(=O)(=O)c3cc(F)ccc3F)CC2)c1	Casp6 inh 45 (no result: HDAC3 inhib)
CN(C)C(=O)C[C@H]1C=C[C@@H](NC(=O)NC2CCCCC2)[C@H](CO)O1	none (no result: NSD2 inh, LANA DNA inh, Keap1 Nrf2 FP, HDAC3 inhib, Glyco luc inh)
COCCn1c(C)cc(C(=O)COC(=O)c2ccc([N+](=O)[O-])o2)c1C	none
C[C@@H]1CN([C@H](C)CO)C(=O)c2cccc(NS(=O)(=O)c3ccc(Cl)cc3)c2O[C@@H]1CN(C)Cc1ccc2c(c1)OCO2	none (no result: NSD2 inh, LANA DNA inh, Keap1 Nrf2 FP, HDAC3 inhib, Glyco luc inh)
O=S(=O)(c1ccc(F)cc1)N1CCN(c2ncccn2)CC1	none
CSc1ccccc1NC(=O)CN(C)C(=O)COc1cccc2cccnc12	Casp6 inh 45 (no result: NSD2 inh)
CCC(C)(C)C(=O)O[C@H]1C[C@@H](C)C=C2C=C[C@H](C)[C@H](CC[C@@H]3C[C@@H](O)CC(=O)O3)[C@H]21	Glyco luc inh 45 (no result: NSD2 inh)
O=C(NC1CC2CCC(C1)N2Cc1ccccc1)c1ccccc1Br (stereo unspecified)	Casp6 inh 39
O=C(NCCCN1CCCC1)c1ccc2c(c1)N(Cc1cccc(Cl)c1)C(=O)c1ccccc1S2(=O)=O	Casp6 inh 65 (no result: LANA DNA inh, Keap1 Nrf2 FP, HDAC3 inhib)
O=C(COC(=O)c1ccc([N+](=O)[O-])o1)NCCCc1ccccc1	Casp6 inh 49
CC(=O)N(/N=C1\Sc2ccccc2C1=O)c1ccc(C)cc1C	none (no result: Casp6 inh)
Cc1cc(C)c2nc(NC(=O)c3ccc([N+](=O)[O-])o3)sc2c1	none
O=C(C[C@H]1CC[C@@H]2[C@H](COC[C@H](O)CN2Cc2ccc(Cl)cc2)O1)Nc1nccs1	none (no result: NSD2 inh, LANA DNA inh, Keap1 Nrf2 FP, HDAC3 inhib, Glyco luc inh)
Cc1cc(C)nc(Sc2ccc([N+](=O)[O-])cc2[N+](=O)[O-])n1	none (no result: Casp6 inh)
O=C1N[C@@H](Cc2ccccc2)COC(=O)[C@@H](Cc2ccc(F)cc2)CC/C=C/C[C@@H]1CC(=O)N(CCO)Cc1ccccc1	none (no result: NSD2 inh)
CCCC(=O)N1CC2(CN(Cc3cccnc3)C2)c2c([nH]c3cc(OC)ccc23)[C@@H]1CO	none (no result: NSD2 inh, LANA DNA inh, Keap1 Nrf2 FP, HDAC3 inhib, Glyco luc inh)
Cc1cc(C)c2sc(NC(=O)c3ccc([N+](=O)[O-])o3)nc2c1	Glyco luc inh 44 (no result: NSD2 inh)
COC(=O)c1c(C)oc2c1cc(NS(=O)(=O)c1ccc(C(=O)O)cc1)c1ccccc12	Casp6 inh 42 (no result: NSD2 inh)
C=C(C)COc1ccc(-c2nc(N)ncc2Oc2ccccc2OC)c(O)c1	HDAC3 inhib 30 (no result: Casp6 inh)
O=C(Cc1ccccc1)NCC1COc2ccccc2O1 (stereo unspecified)	none
Cc1cc(C)nc(N2CCN(S(=O)(=O)c3ccc(F)cc3)CC2)n1	Casp6 inh 38
COc1ccc(Nc2nc(N3CCCC3)nc(N3CCOCC3)n2)cc1	none (no result: NSD2 inh)
CCOc1ccc(Nc2nc(N3CCOCC3)nc(N3CCOCC3)n2)cc1	Casp6 inh 41
O=C1C=CC(=O)c2c(O)c(CO)c(CO)c(O)c21	Casp6 inh 99 (no result: NSD2 inh, HDAC3 inhib)
Cc1ccc(S(=O)(=O)Nc2cccc3c2O[C@@H](CN(C)S(C)(=O)=O)[C@@H](C)CN([C@H](C)CO)C3=O)cc1	none (no result: NSD2 inh, LANA DNA inh, Keap1 Nrf2 FP, HDAC3 inhib, Glyco luc inh)
Cc1oc(-c2ccc(F)cc2)cc1-c1nn2c(-c3ccco3)nnc2s1	Casp6 inh 57 (no result: LANA DNA inh, Keap1 Nrf2 FP, HDAC3 inhib, Glyco luc inh)
CN(C)/N=C/c1ccc(Sc2ccc([N+](=O)[O-])cc2[N+](=O)[O-])o1	Glyco luc inh 27 (no result: Casp6 inh)
O=C(COc1ccc(C(=O)c2ccccc2)cc1)NCc1ccc(F)cc1	Glyco luc inh 29 (no result: Casp6 inh)
COc1cccc(-c2ccc([C@H]3[C@H](C#N)N(C(=O)Cc4ccccc4)[C@H]3CO)cc2)c1	none (no result: NSD2 inh, LANA DNA inh, Keap1 Nrf2 FP, HDAC3 inhib, Glyco luc inh)
CC1CCCC(NC(=O)COC(=O)c2ccc([N+](=O)[O-])o2)C1C (stereo unspecified)	none
CCOc1ccc(C(N)=O)cc1OC	none (no result: Casp6 inh)
CCOC(=O)c1ccc(NC2=CC(=O)C(=O)c3ccccc32)cc1	none (no result: Casp6 inh)
O=C1OCC2=Nc3cccc4cccc(c34)N12	none (no result: LANA DNA inh, Keap1 Nrf2 FP, HDAC3 inhib, Glyco luc inh)
COc1ccc(CCNC(=O)COC(=O)c2ccc([N+](=O)[O-])o2)cc1	Casp6 inh 59
